Assay results as given in PubChem BioAssay AID777 (Sanford-Burnham Center for Chemical Genomics, 2007).
About 19,000 (20%) of roughly 96,000 compounds were called active. Only a sample is shown. A number with no mark means an inactive call.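 Rule for the calls: active = blocking of liver enzyme CYP2C9 beyond about 50% at 5 µM (limit read from the data); inactive = the rest.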

Target: Cytochrome P450 2C9 (Homo sapiens) (UniProt P11712)
Assay: blockers of cytochrome P450 2C9 activity – biochemical, luminescence, ADME assay, primary screen (AID 777)
Conditions: CYP2C9 Supersomes, luciferin-H conversion, at 5 µM, active compounds read high

Cytochrome P450 2C9 (Homo sapiens), sequence (P11712 whole entry, looked up): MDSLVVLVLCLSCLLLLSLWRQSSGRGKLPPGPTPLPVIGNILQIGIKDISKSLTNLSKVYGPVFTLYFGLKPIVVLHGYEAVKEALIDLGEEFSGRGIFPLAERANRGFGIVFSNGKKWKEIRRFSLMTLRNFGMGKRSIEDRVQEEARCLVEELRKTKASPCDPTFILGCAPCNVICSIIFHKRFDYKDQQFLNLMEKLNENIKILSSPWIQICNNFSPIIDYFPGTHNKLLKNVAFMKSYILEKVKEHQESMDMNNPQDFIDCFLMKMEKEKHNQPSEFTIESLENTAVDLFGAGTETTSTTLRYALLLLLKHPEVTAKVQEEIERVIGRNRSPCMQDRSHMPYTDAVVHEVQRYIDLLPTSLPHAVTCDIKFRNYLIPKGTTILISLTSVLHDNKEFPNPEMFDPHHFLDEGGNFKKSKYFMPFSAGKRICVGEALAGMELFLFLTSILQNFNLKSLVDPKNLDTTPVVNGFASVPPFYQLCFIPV

| SMILES | inhibition |
| --- | --- |
| Cc1cc(C(=O)N2CCN(c3ccccn3)CC2)c(C)o1 | 12.4% |
| CCC(c1nnnn1Cc1ccco1)N(CCc1ccccc1)Cc1cc2ccc(OC)cc2[nH]c1=O (stereo unspecified) | 91.9% (active) |
| CC1(C)C/C(=C(/C#N)C(N)=O)CCO1 | -18.3% |
| CCCC(CCC(=O)OC)(C(=O)OCC)c1csc(N)n1 (stereo unspecified) | 30.1% |
| Oc1c(C(c2ccco2)N2CCC3(CC2)OCCO3)sc2ncnn12 (stereo unspecified) | 22.5% |
| Cc1ccc(C(=O)N2CCN(C(=O)N3CCOCC3)CC2)cc1 | 11.5% |
| COC(=O)c1ccc(/C=N\n2c(C)nnc2C)cc1 | -3.4% |
| Clc1ccc(Cl)c(Oc2ccc(Oc3nc(Cl)ccc3Cl)cc2)n1 | -102% |
| CCOC(=O)C1CCCN(C(=O)CN(c2ccc(OC)cc2)S(=O)(=O)c2c(C)noc2C)C1 (stereo unspecified) | 11% |
| CC1(C)CC(=O)C(C2=NC(C)(C)Cc3ccccc32)=C(O)C1 | 5.8% |
| CCC(=O)Nc1nc(OC)cc(OC)n1 | 2.1% |
| COc1cccc2c1OCC(C(=O)NCc1ccc(Cl)cc1Cl)=C2 | -17.7% |
| N#Cc1nc(Cc2cccc3ccccc23)oc1NCc1ccc2c(c1)OCO2 | 63.7% (active) |
| O=C(NCCN1C(=O)C2C3C=CC(C3)C2C1=O)Nc1ccccn1 (stereo unspecified) | -16.2% |
| CC(C)(C)N1CC(c2nc3ccccc3n2Cc2ccc(F)cc2)CC1=O (stereo unspecified) | 22.8% |
| O=c1[nH]c(=O)n(Cc2ccco2)c2c1C(C(F)(F)F)(C(F)(F)F)N=C(c1ccco1)N2 | 1.8% |
| O=c1[nH][nH]c(=O)c2cc(N3CCCC3)ccc12 | 2.6% |
| Cc1ccc(C)c(N2C(=O)CS/C2=N\NC(=O)c2ccccc2Cl)c1 | 77.7% (active) |
| COc1ccc(-c2cc(C(=O)n3cnc4ccccc43)c3ccccc3n2)cc1 | 92.5% (active) |
| CCOC(=O)c1sc(NC(=O)C(CC)Sc2nccn2C)nc1C (stereo unspecified) | 45.4% |
| ON=C1/C(=N\O)CC2(C/C1=N/O)OCCO2 | -14.6% |
| O=C(CSCc1ccccc1Cl)NNC(=O)c1ccccc1 | -1.6% |
| CCCCCOC(=O)C1=C(C)Nc2nnnn2C1c1ccc(OC)c(OC)c1OC (stereo unspecified) | 56.5% (active) |
| CCc1c(C)nc2ncnn2c1N1CCC(C(=O)NCc2ccc3c(c2)OCO3)CC1 | 12.9% |
| Cc1ccc(F)c(NC(=O)CCc2ccccc2)c1 | -15.7% |
| CCOC(=O)CSc1ncc(-c2cccc(Cl)c2)cn1 | 14.2% |

| SMILES | inhibition |
| --- | --- |
| CC(C)c1cc(C(=O)O)on1 | -15.7% |
| CCCCOC(=O)Cn1c(=N)n(CCN(CC)CC)c2ccccc21 | -37.7% |
| C=CCSc1nc2ccccc2[nH]1 | -21% |
| CC(=O)Nc1ccc(S(=O)(=O)Nc2ccc(N3CCOCC3)c(F)c2)cc1 | 50% (active) |
| O=C(CSc1ncn[nH]1)Nc1ccnc2ccccc12 | 35.2% |
| CCCCNC(=O)CSc1nc2ccc(NC(=O)CSc3nnc(COc4ccccc4C)n3C)cc2s1 | 75.1% (active) |
| CC(C)C(=O)Nc1nnc(Sc2ccc(N(C)C)cc2)s1 | -3.9% |
| O=c1[nH]c(CCl)nc2cc(-c3ccc(Cl)cc3)sc12 | 17.9% |
| COCCN(C(=O)c1ccco1)c1nnc(-c2ccc(OC)cc2)s1 | 9% |
| CCc1c(C)[nH]c(=S)c(C#N)c1C | 16% |
| Cc1cc(=O)[nH]c(SCC(N)=O)c1C#N | 1.6% |
| O=C(Nn1cnc2ccccc2c1=O)c1ccc(F)cc1Cl | -8.6% |
| Cc1ccc(C)c(N2CCN(C(=O)CCCCn3c(=O)[nH]c4ccccc4c3=O)CC2)c1 | 61.9% (active) |
| O=C(c1cccs1)N1CCCC(c2nc(-c3ccc(F)cc3)no2)C1 (stereo unspecified) | 76.9% (active) |
| COc1ccc(-c2noc(COc3ccc(Cl)c(C)c3)n2)cc1 | 11.2% |
| FC(F)(F)c1cc(-c2ccco2)nc(N2CCOCC2)n1 | -16.1% |
| CCSc1nnc(-c2cc3c(s2)-c2ccccc2CC3)o1 | -16.8% |
| Cc1nnc(N(Cc2ccco2)C(=O)c2ccno2)s1 | 11.2% |
| Cc1cc(-c2ccc(/C=N/n3cnnc3)o2)c([N+](=O)[O-])cc1C | 50.5% (active) |
| O=C(Nc1cccc(-c2nnc(-c3ccccc3)o2)c1)C1CCCO1 (stereo unspecified) | 27.5% |
| CC(C)CCNC(=O)CN(C(=O)Cn1nnc(-c2ccc(F)cc2)n1)C1CCCC1 | 17.3% |
| O=C(O)CCC(=O)NCc1ccc2[nH]c3c(c2c1)CCCC3 | -5.1% |
| O=C(O)C1CCCCC1C(=O)Nc1ccc(Cl)cc1 (stereo unspecified) | 9.3% |
| C=CCSC1=C(C#N)C(c2cc(Br)c(O)c(OC)c2)CC(=O)N1 (stereo unspecified) | 39.1% |
| COc1ccc(NC(=O)COC(=O)Cn2c(C)nc3ccccc32)cc1OC | -9.8% |
| Cc1cc(N2C(=O)C(=O)/C(=C(/O)c3ccc(Cl)cc3)C2c2cccc(Br)c2)no1 (stereo unspecified) | 61.1% (active) |

| SMILES | inhibition |
| --- | --- |
| COc1ccc(N(CCC#N)S(=O)(=O)c2ccc(Cl)cc2)cc1 | 19.8% |
| Cc1ccc(S(=O)(=O)NCc2cn3ccsc3n2)c(C)c1 | 21.3% |
| Cn1c(Cc2csc(N)n2)nnc1SC/C=C/c1ccccc1 | 27.1% |
| CCOC(=O)CSc1nc2sc3c(c2c(=O)[nH]1)CC(C)(C)OC3 | 15.3% |
| COc1ccc(S(=O)(=O)Nc2c(C)n(C)n(-c3ccccc3)c2=O)cc1 | -4.2% |
| COCCCNC(NC(=O)c1ccc(C)cc1)C(Cl)(Cl)Cl (stereo unspecified) | 4.7% |
| O=C(NCc1ccco1)c1cccn2c(=O)c3c4c(sc3nc12)CCCC4 | 59.8% (active) |
| CC12C(=O)N(n3cnnc3)C(=O)C1C1C=CC2C1 (stereo unspecified) | 1.9% |
| Cc1ccc(-n2nc(N)c3c(=O)oc(N(C)C)nc32)cc1 | 11.3% |
| O=C(COc1ccc(Br)cc1F)NC1CCN(Cc2ccccc2)CC1 | 28.8% |
| COC(=O)c1ccc(Oc2nc(NC(C)C)nc(SC)n2)cc1 | 37.2% |
| C=CCOc1ccc(/C=N/n2cncn2)cc1OC | 57.5% (active) |
| CCOC(=O)c1cc(C)sc1NC(=O)C1CCC1 | 42.3% |
| CNC(=S)N1N=C(c2ccccc2)CC1c1ccc(Br)cc1 (stereo unspecified) | 69.6% (active) |
| CC(=O)Oc1ccc2c(C)c(CC(C)O)c(=O)oc2c1 (stereo unspecified) | -16% |
| O=C(NCc1ccccc1Cl)c1csc2c1CCCCC2 | -153% |
| C=CCOC(=O)C1=C(C)OC(N)=C(C#N)C1c1ccc(F)cc1 (stereo unspecified) | 44.5% |
| CCCc1[nH]nc2c1C(c1c(C)nn(-c3ccccc3)c1Cl)C(C#N)=C(N)O2 (stereo unspecified) | 52.8% (active) |
| O=C(CCc1ccc(S(=O)(=O)N2CCOCC2)cc1)Nc1ccc2ccccc2c1 | 55.3% (active) |
| CCCS(=O)(=O)N1CCCC(C(=O)NCc2ccco2)C1 (stereo unspecified) | 0.9% |
| Cc1c2cn[nH]c(=O)c2c(C)n1Cc1ccc(F)cc1 | 6.2% |
| COC(=O)Nc1ccc(S(=O)(=O)N2CCN(CCN3C(=O)C4C5C=CC(C5)C4C3=O)CC2)cc1 (stereo unspecified) | 19.6% |
| O=c1[nH]n(-c2cccc(Cl)c2)c2ncccc12 | -10.7% |
| CC12CCC(C(=O)N3CCN(c4ncccn4)CC3)(c3nc4ccccc4nc31)C2(C)C (stereo unspecified) | 51.5% (active) |
| Cc1cccc(NC(=S)Nc2ccc(Br)cc2)c1 | 2.2% |
| CCS(=O)(=O)N1CCN(C(=O)c2cccs2)CC1 | 10% |

| SMILES | inhibition |
| --- | --- |
| COc1ccccc1CCNC(=O)c1cnccn1 | -35.8% |
| CCOc1cccc(NC(=O)C2CCCN(S(=O)(=O)c3ccc(OC)cc3)C2)c1 (stereo unspecified) | 21.3% |
| O=C(CN1CCOCC1)Nc1ccccc1 | 11.4% |
| C=C(C)COc1ccc(-c2n[nH]c(C)c2-c2ccccc2)c(O)c1 | 26.2% |
| COc1ccc(NC(=O)Cn2c(=O)n(Cc3ccco3)c(=O)c3ccccc32)cc1 | 17.1% |
| Cc1ccc(SCCC(=O)OCC(=O)Nc2ncc(Cl)cc2Cl)cc1 | 37.2% |
| CCC(=O)Nc1nc2ccccc2n1Cc1ccccc1C | -6.9% |
| O=C(NCc1ccc2c(c1)OCO2)C1CCCN(S(=O)(=O)c2cccs2)C1 (stereo unspecified) | 92.5% (active) |
| Cc1ccc(S(=O)(=O)N(c2cccc(C)c2)C2CCS(=O)(=O)C2)cc1 (stereo unspecified) | 7.2% |
| c1ccc(-c2ccnc3nc(-n4cccc4)nn23)cc1 | 6.8% |
| O=C(CN1C(=O)COc2ccccc21)Nc1ccc(F)cc1 | 39% |
| Cc1c(NC(=O)/C=C/C(=O)O)cccc1[N+](=O)[O-] | -2.8% |
| Cc1cccc(NC(=O)c2sc3nc4c(c(-c5ccco5)c3c2N)CCC4)c1 | 17.9% |
| CN(C(=O)CSc1nnc(N)s1)c1c(N)n(Cc2ccccc2)c(=O)[nH]c1=O | -12.4% |
| CN1C(=O)c2ccccc2C(C(=O)NCCCN2CCCC2)C1c1c[nH]c2ccccc12 (stereo unspecified) | 4.5% |
| Cn1c(CNc2nc(-c3ccccc3)cs2)nnc1SCC(=O)c1ccccc1 | 65.7% (active) |
| CC(=O)c1sc2nc(SCC(=O)N3CCCCC3)[nH]c(=O)c2c1C | 95.6% (active) |
| CCN(CC)c1ccc(C2C3CCCCC3(O)CCN2CC(=O)Nc2ccccc2)cc1 (stereo unspecified) | 1.4% |
| COc1ccc(C(=O)NC(=S)Nc2ccccc2N2CCN(S(C)(=O)=O)CC2)cc1OC | 54.8% (active) |
| Cc1ccc(-c2noc(CCC(=O)Nc3ccccc3N3CCN(C)CC3)n2)cc1 | 48.1% |
| COC(=O)c1ccc(NCC(=O)c2ccccc2)cc1 | 48.7% |
| Cc1ccc2nc(NCCCNC(=O)c3cnccn3)c(C#N)cc2c1 | 2.7% |
| CCCc1ccc(OCc2ccc(C(=O)N/N=C/c3cccc([N+](=O)[O-])c3)o2)c(OC)c1 | -10.7% |
